The values below come from the supplement of paper PMC4709259.

Structures are written as SMILES. Where a name gives a salt, the structure may show the parent alone. ± gives the standard deviation.

The test system of this experiment is Jurkat. Put plainly: mean cell size (FSC-A) relative to DMSO control (fraction of control); higher = larger cells. As to conditions: 48 h. In short, it runs like this: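 Jurkat cells at 600 cells/µl were incubated for 1 h and then treated for 48h with the Enzo Screen-Well FDA Approved Drug Library v2.0 at 25µM, with DMSO at 0.9% (v/v) final. Compounds that reduced counts below 20% of controls were retested in 10-fold dilutions down to 25nM. Cell count and mean cell size, taken as forward scatter area, were measured by flow cytometry relative to solvent-only controls. Each plate carried 6-12 controls, and values are means of 3 biological replicates.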
Regarding `CCOC(=O)N1CCC(=C2c3ccc(Cl)cc3CCc3cccnc32)CC1` [Loratadine] (concentration: 25 µM), the mean cell size stood at 0.938 ± 0.034.

`Nc1nc(=O)[nH]cc1F` [Flucytosine] (concentration: 25 µM) yielded a mean cell size of 0.997 ± 0.035.

In turn, `CC(C)CN(C[C@@H](O)[C@H](Cc1ccccc1)NC(=O)O[C@H]1CO[C@H]2OCC[C@H]21)S(=O)(=O)c1ccc(N)cc1` [Darunavir] (concentration: 25 µM) gave a mean cell size of 1.01 ± 0.037.

`CC(=O)CCCCn1c(=O)c2c(ncn2C)n(C)c1=O` [Pentoxifylline] (concentration: 25 µM) returned a mean cell size of 0.977 ± 0.028.

Consider `CCNC(=O)CCC/C=C\C[C@@H]1[C@@H](/C=C/[C@@H](O)CCc2ccccc2)[C@H](O)C[C@@H]1O` [Bimatoprost] (concentration: 25 µM), for which the mean cell size came to 0.87 ± 0.025.

Turning to `Cc1cccc(Nc2ccccc2C(=O)O)c1C` [Mefenamic Acid] (concentration: 25 µM), the mean cell size is 0.938 ± 0.025.

The compound `C[C@]12CCC(=O)C=C1[C@@H]1C[C@@H]1[C@H]1[C@@H]3[C@@H]4C[C@@H]4[C@@]4(CCC(=O)O4)[C@@]3(C)CC[C@@H]12` [Drospirenone] (concentration: 25 µM) came in with a mean cell size of 0.962 ± 0.03.

The compound `COc1cccc2c1C(=O)c1c(O)c3c(c(O)c1C2=O)C[C@@](O)(C(=O)CO)C[C@@H]3O[C@H]1C[C@H](N)[C@H](O)[C@H](C)O1` [Doxorubicin·HCl] (concentration: 250 nM) showed a mean cell size of 1.47 ± 0.048.

The compound `CN1C2CCCC1CC(NC(=O)c1nn(C)c3ccccc13)C2` (stereo not given) [Granisetron·HCl] (concentration: 25 µM) displayed a mean cell size of 0.9687 ± 0.004.

On to `Cc1cn[nH]c1` [Fomepizole] (concentration: 25 µM), for which the mean cell size came to 0.99 ± 0.036.

In turn, `NCCCC[C@H](N[C@@H](CCc1ccccc1)C(=O)O)C(=O)N1CCC[C@H]1C(=O)O` [Lisinopril·2H2O] (concentration: 25 µM) registered a mean cell size of 0.955 ± 0.022.

Compound `CCc1cccc2c3c([nH]c12)C(CC)(CC(=O)O)OCC3` (stereo not given) [Etodolac] (concentration: 25 µM) registered a mean cell size of 1.08 ± 0.042.

On to `CCOC(=O)[C@H](CCc1ccccc1)N[C@@H](C)C(=O)N1CCC[C@H]1C(=O)O` [Enalapril] (concentration: 25 µM), for which the mean cell size came to 1.01 ± 0.029.

With `O=S(=O)(O)CCS` [Mesna] (concentration: 25 µM), the mean cell size was 1.06 ± 0.026.

The compound `COc1cc2nc(N(C)CCCNC(=O)C3CCCO3)nc(N)c2cc1OC` (stereo not given) [Alfuzosin] (concentration: 25 µM) yielded a mean cell size of 0.952 ± 0.029.

Take `CN1CCC(=C2c3ccccc3C=Cc3ccccc32)CC1` [Cyproheptadine·HCl Sesquihydrate] (concentration: 25 µM): the mean cell size stood at 0.935 ± 0.027.

The compound `CC1COc2c(N3CCN(C)CC3)c(F)cc3c(=O)c(C(=O)O)cn1c23` (stereo not given) [Ofloxacin] (concentration: 25 µM) returned a mean cell size of 0.928 ± 0.011.

Regarding `O=C1Cc2cc(CCN3CCN(c4nsc5ccccc45)CC3)c(Cl)cc2N1` [Ziprasidone] (concentration: 25 µM), the mean cell size was 0.98 ± 0.062.

As to `CO/N=C(\C(=O)N[C@@H]1C(=O)N2C(C(=O)O)=C(CSc3nc(=O)c(=O)[nH]n3C)CS[C@H]12)c1csc(N)n1` [Ceftriaxone·Na] (concentration: 25 µM), the mean cell size was 0.969 ± 0.028.

Compound `OC[C@@H](O)[C@@H](O)[C@H](O)[C@H](O)CO` [Mannitol] (concentration: 25 µM) yielded a mean cell size of 0.947 ± 0.041.

On to `Nc1nc(N)c2nc(-c3ccccc3)c(N)nc2n1` [Triamterene] (concentration: 25 µM), for which the mean cell size was found to be 1.21 ± 0.038.

Regarding `Nc1ncn([C@@H]2O[C@H](CO)[C@@H](O)[C@H]2O)c(=O)n1` [Azacitidine] (concentration: 25 µM), the mean cell size stood at 0.9766 ± 0.0047.

The compound `CCCc1nc2c(C)cc(-c3nc4ccccc4n3C)cc2n1Cc1ccc(-c2ccccc2C(=O)O)cc1` [Telmisartan] (concentration: 25 µM) registered a mean cell size of 0.951 ± 0.032.

`CN(C)CC(c1ccc(O)cc1)C1(O)CCCCC1` (stereo not given) [Desvenlafaxine Succinate Hydrate] (concentration: 25 µM) had a mean cell size of 0.993 ± 0.027.

`O=C(O)CCCc1ccccc1` [Sodium Phenylbutyrate] (concentration: 25 µM) came in with a mean cell size of 0.936 ± 0.024.

`Cc1nccn1CC1CCc2c(c3ccccc3n2C)C1=O` (stereo not given) [Ondansetron] (concentration: 25 µM) had a mean cell size of 0.97 ± 0.028.

For `COc1nc(N)nc2c1ncn2[C@@H]1O[C@H](CO)[C@@H](O)[C@@H]1O` [Nelarabine] (concentration: 25 µM), the mean cell size was determined as 1.4 ± 0.014.

`CO/N=C(\C(=O)N[C@@H]1C(=O)N2C(C(=O)O)=C(COC(N)=O)CS[C@H]12)c1ccco1` [Cefuroxime·Na] (concentration: 25 µM) returned a mean cell size of 0.994 ± 0.028.

As for `CC1(C)C[C@@H]1C(=O)N/C(=C\CCCCSC[C@H](N)C(=O)O)C(=O)O` [Cilastatin·Na] (concentration: 25 µM), the mean cell size came to 0.942 ± 0.011.

`CC1(C)O[C@@H]2C[C@H]3[C@@H]4C[C@H](F)C5=CC(=O)C=C[C@]5(C)[C@H]4[C@@H](O)C[C@]3(C)[C@]2(C(=O)CO)O1` [Flunisolide] (concentration: 2.5 µM) displayed a mean cell size of 0.996 ± 0.021.

In the case of `COC(=O)N[C@H](C(=O)N[C@@H](Cc1ccccc1)[C@@H](O)CN(Cc1ccc(-c2ccccn2)cc1)NC(=O)[C@@H](NC(=O)OC)C(C)(C)C)C(C)(C)C` [Atazanavir] (concentration: 25 µM), the mean cell size was determined as 1.04 ± 0.052.

Turning to `C[C@@H](O)[C@H]1C(=O)N2C(C(=O)O)=C(S[C@@H]3CN[C@H](C(=O)N(C)C)C3)[C@H](C)[C@H]12` [Meropenem] (concentration: 25 µM), the mean cell size stood at 0.944 ± 0.015.

`Oc1ncnc2[nH]ncc12` [Allopurinol] (concentration: 25 µM) yielded a mean cell size of 0.965 ± 0.013.

Compound `C[N+](C)(C)CCOC(N)=O` [Carbachol (Carbamylcholine ) Chloride] (concentration: 25 µM) registered a mean cell size of 0.962 ± 0.019.

On to `C=C(CC)C(=O)c1ccc(OCC(=O)O)c(Cl)c1Cl` [Ethacrynic Acid] (concentration: 25 µM), for which the mean cell size amounted to 0.924 ± 0.015.

`O=C(O)c1cccnc1` [Niacin (Known As Vitamin B3, Nicotinic Acid And Vitamin Pp)] (concentration: 25 µM) gave a mean cell size of 0.945 ± 0.053.

The compound `Nc1nc(Cl)nc2c1ncn2[C@@H]1O[C@H](CO)[C@@H](O)[C@@H]1F` [Clofarabine] (concentration: 25 nM) yielded a mean cell size of 1.18 ± 0.048.

`Nc1nc(F)nc2c1ncn2[C@@H]1O[C@H](COP(=O)(O)O)[C@@H](O)[C@@H]1O` [Fludarabine Phosphate] (concentration: 2.5 µM) showed a mean cell size of 1.327 ± 0.0094.

In turn, `Clc1cccc(Cl)c1NC1=NCCN1` [Clonidine·HCl] (concentration: 25 µM) returned a mean cell size of 0.931 ± 0.049.

`CCC(=O)NCC[C@@H]1CCc2ccc3c(c21)CCO3` [Ramelteon] (concentration: 25 µM): the mean cell size came to 1.04 ± 0.066.
